A number with no mark means an inactive call. Unless noted, the call rests on the fitted dose curve; in most records, active means well fitted curve in the direction sought with a large enough effect in the repeat runs; inconclusive means weak or mixed curves; inactive means no such curve, though single readings can be large; an effect the other way counts as inactive or inconclusive. Records with an inconclusive call do not appear. Where a SMILES comes first, the peptide text is derived from it. [ ]: non-standard residue; d: D form. pGlu = O=C1CC[C@@H](C(=O)O)N1
test: qHTS assay to identify small molecule antagonists of the estrogen related receptor (ERR) signaling pathway from Tox21 library (AID 1224848); settings: ERR reporter cell line, luciferase antagonist mode, 18 h; series mostly up to 92.4 µM; activity, negative = inhibition: at the top concentration; further: nearly all actives have a fitted effect of over 50% in size
Outline: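 Luminescent reporter read-out (ONE-Glo) from NTP's ERR cell line after 18 h treatment at 37 C with DMSO-dissolved Tox21 compounds; cells pre-plated 6 h beforehand at 2,000 per well.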
On the % scale 0 is the no-effect control and ±100 the full control effect.

Row | Compound | activity, negative = inhibition
1 | Nc1ccn([C@@H]2O[C@H](CO)[C@@H](O)C2O)c(=O)n1 (stereo partly drawn) | 1.95%
2 | O=S(=O)(O)c1cccc(S(=O)(=O)O)c1 | -6.68%
3 | CCC(C(=O)NC(=O)NC(C)=O)c1ccccc1 (stereo not drawn) | 1.25% [at 42.5 µM]
4 | CC[C@H]1OC(=O)[C@H](C)[C@@H](O[C@H]2C[C@@](C)(OC)[C@@H](O)[C@H](C)O2)[C@H](C)[C@@H](O[C@@H]2O[C@H](C)C[C@H](N(C)C)[C@H]2O)[C@](C)(OC)C[C@@H](C)C(=O)[C@H](C)[C@@H](O)[C@]1(C)O | -3.58%
5 | CCOc1ccccc1OCC | 11%
6 | CCNC(=O)[C@@H]1CCCN1C(=O)[C@H](CCCN=C(N)N)NC(=O)[C@H](CC(C)C)NC(=O)CNC(=O)[C@H](Cc1ccc(O)cc1)NC(=O)[C@H](CO)NC(=O)[C@H](Cc1c[nH]c2ccccc12)NC(=O)[C@H](Cc1cnc[nH]1)NC(=O)[C@@H]1CCC(=O)N1 ([pGlu]HWSYGLRP-NHEt) | 4.13% [at 42.5 µM]
7 | C[C@H]1C[C@H]2[C@@H]3CCC4=CC(=O)C=C[C@]4(C)[C@H]3C(=O)C[C@]2(C)[C@@]1(O)C(=O)CO | 16.8% [at 42.5 µM]
8 | OCCCCCO | 2.23%
9 | Nc1c2c(nc3c1CCC3)CCCC2 | -3.34% [at 42.5 µM]
10 | CCOCC(C)O (stereo not drawn) | 2.73%
11 | CCCCN1C=CN(C)C1 | 18.5% [at 19 µM]
12 | C=CCCC(=O)O | 0.604%
13 | CC(C#N)(CCC(=O)O)N=NC(C)(C#N)CCC(=O)O (stereo not drawn) | 0.451%
14 | CN(C)CCCCCCN(C)C | 1.13%

test: qHTS assay to identify small molecule agonists of the estrogen related receptor (ERR) signaling pathway from Tox21 library (AID 1224849; calls by dose curve; further: nearly all actives have a fitted effect of over 15% in size); settings: ERR reporter cell line, ONE-Glo luciferase, 18 h; series mostly up to 92.4 µM; activity change, positive = activation: at the top concentration
Outline: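 ERR reporter cells (NTP line) pre-incubated 6 hours at 37 C, then exposed to compounds for 18 hours at 37 C. ONE-Glo luciferase luminescence was read after 30 minutes at room temperature.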

Row | Compound | activity change, positive = activation
15 | Nc1ccn([C@@H]2O[C@H](CO)[C@@H](O)C2O)c(=O)n1 (stereo partly drawn) | -7.29%
16 | O=S(=O)(O)c1cccc(S(=O)(=O)O)c1 | -4.47%
17 | CCC(C(=O)NC(=O)NC(C)=O)c1ccccc1 (stereo not drawn) | 0.701% [at 42.5 µM]
18 | CC[C@H]1OC(=O)[C@H](C)[C@@H](O[C@H]2C[C@@](C)(OC)[C@@H](O)[C@H](C)O2)[C@H](C)[C@@H](O[C@@H]2O[C@H](C)C[C@H](N(C)C)[C@H]2O)[C@](C)(OC)C[C@@H](C)C(=O)[C@H](C)[C@@H](O)[C@]1(C)O | -1.83%
19 | COC(=O)C1=C(C)NC(C)=C(C(=O)OC(C)C)C1c1cccc2nonc12 (stereo not drawn) | -18% [at 42.5 µM]
20 | CCOc1ccccc1OCC | 7.32%
21 | CCNC(=O)[C@@H]1CCCN1C(=O)[C@H](CCCN=C(N)N)NC(=O)[C@H](CC(C)C)NC(=O)CNC(=O)[C@H](Cc1ccc(O)cc1)NC(=O)[C@H](CO)NC(=O)[C@H](Cc1c[nH]c2ccccc12)NC(=O)[C@H](Cc1cnc[nH]1)NC(=O)[C@@H]1CCC(=O)N1 ([pGlu]HWSYGLRP-NHEt) | 2.29% [at 42.5 µM]
22 | C[C@H]1C[C@H]2[C@@H]3CCC4=CC(=O)C=C[C@]4(C)[C@H]3C(=O)C[C@]2(C)[C@@]1(O)C(=O)CO | 9.8% [at 42.5 µM]
23 | OCCCCCO | 2.11%
24 | Nc1c2c(nc3c1CCC3)CCCC2 | -1.45% [at 42.5 µM]
25 | CCOCC(C)O (stereo not drawn) | 1.86%
26 | CCCCN1C=CN(C)C1 | 9.96% [at 19 µM]
27 | C=CCCC(=O)O | 0.375%
28 | CC(C#N)(CCC(=O)O)N=NC(C)(C#N)CCC(=O)O (stereo not drawn) | 0.58%
29 | CN(C)CCCCCCN(C)C | 0.777%

test: qHTS RealTime-Glo MT Cell Viability Assay in HepG2 cells - 24 hour (AID 1224867); settings: RealTime-Glo luminescence; series mostly up to 76.8 µM; activity change, negative = cytotoxicity: at the top concentration; further: nearly all actives have a fitted effect of over 50% in size
Outline: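 Viability was tracked continuously by NanoLuc luminescence from prosubstrate reduced by living HepG2 cells, at successive time points over 40 h of compound exposure. Cells with reagent were preincubated 5 h at 37 °C before compound addition.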

Row | Compound | activity change, negative = cytotoxicity
30 | O=S(=O)(O)c1cc(O)c(O)c(S(=O)(=O)O)c1 | 1.36%
31 | CCC1C(=O)OCC1Cc1cncn1C (stereo not drawn) | 1.38% [at 35.3 µM]
32 | C[C@H]1[C@H](NC(=O)/C(=N/OC(C)(C)C(=O)O)c2csc(N)n2)C(=O)N1S(=O)(=O)O (stereo in doubt) | 0.842% [at 35.3 µM]
33 | Nc1ccn([C@@H]2O[C@H](CO)[C@@H](O)C2O)c(=O)n1 (stereo partly drawn) | -0.113%
34 | CC1=NN(c2cc(S(=O)(=O)O)ccc2Cl)C(=O)C1N=Nc1ccccc1 (stereo not drawn) | -1.56%
35 | CCN[C@H]1C[C@H](C)S(=O)(=O)c2sc(S(N)(=O)=O)cc21 | -0.794% [at 35.3 µM]
36 | NCCCC(N)(C(=O)O)C(F)F (stereo not drawn) | 0.0121% [at 35.3 µM]
37 | CCC(C(=O)NC(=O)NC(C)=O)c1ccccc1 (stereo not drawn) | 0.148% [at 35.3 µM]
38 | CC(C)NNC(=O)c1ccncc1 | -0.0221% [at 35.3 µM]
39 | NCCCC[C@H](N[C@@H](CCc1ccccc1)C(=O)O)C(=O)N1CCC[C@H]1C(=O)O | 0.931% [at 35.3 µM]
40 | CC1=CC(=O)[C@H]2C[C@@H]1C2(C)C | 0.421%
41 | CC[C@H]1OC(=O)[C@H](C)[C@@H](O[C@H]2C[C@@](C)(OC)[C@@H](O)[C@H](C)O2)[C@H](C)[C@@H](O[C@@H]2O[C@H](C)C[C@H](N(C)C)[C@H]2O)[C@](C)(OC)C[C@@H](C)C(=O)[C@H](C)[C@@H](O)[C@]1(C)O | 0.351%
42 | CCCCCCCCCCCCCCC(=O)O | 1.65%
43 | CN1CCC(=C2c3ccccc3CCc3cccnc32)CC1 | 2.7% [at 35.3 µM]
44 | CCCc1ncc(C[n+]2ccccc2C)c(N)n1 | 1.09% [at 35.3 µM]
45 | CCOC(=O)c1cnc2c(cnn2CC)c1NN=C(C)C | 0.381% [at 35.3 µM]
46 | CC(C(=O)O)c1cccc(Oc2ccccc2)c1 (stereo not drawn) | 1.41% [at 35.3 µM]
47 | CCNC(=O)[C@@H]1CCCN1C(=O)[C@H](CCCN=C(N)N)NC(=O)[C@H](CC(C)C)NC(=O)CNC(=O)[C@H](Cc1ccc(O)cc1)NC(=O)[C@H](CO)NC(=O)[C@H](Cc1c[nH]c2ccccc12)NC(=O)[C@H](Cc1cnc[nH]1)NC(=O)[C@@H]1CCC(=O)N1 ([pGlu]HWSYGLRP-NHEt) | 4.61% [at 35.3 µM]
48 | CC[N+](C)(CC)CCOC(=O)C1c2ccccc2Oc2ccccc21 | 2.44% [at 35.3 µM]
49 | CCC(C)(CN(C)C)OC(=O)c1ccccc1 (stereo not drawn) | 0.713% [at 35.3 µM]
50 | CN1CCN(c2cc3c(nn2)Oc2ccccc2N3C)CC1 | -0.547% [at 15.8 µM]
51 | OCCCCCO | 1.59%
52 | CCN[C@@H]1C[C@H](N)[C@@H](OC2OC(CN)=CCC2N)[C@H](O)[C@H]1O[C@H]1OC[C@](C)(O)[C@H](NC)[C@H]1O (stereo partly drawn) | 1.48% [at 0.29 µM]
53 | C[N+](C)(C)CCCCCCCCCC[N+](C)(C)C | 0.358% [at 35.3 µM]
54 | Nc1c2c(nc3c1CCC3)CCCC2 | -2.02% [at 35.3 µM]
55 | CCOCC(C)O (stereo not drawn) | 0.345%
56 | CCCCN1C=CN(C)C1 | 3.12% [at 15.8 µM]
57 | COc1cc(-c2ccc(=O)[nH]n2)ccc1OC(F)F | 0.0893% [at 35.3 µM]
58 | CN(C)CCCCCCN(C)C | 1.83%

From PubChem BioAssay (Tox21)
